An excerpt weighted towards active compounds, which were near 1.6% of everything screened.
CR mimetic SO: reduction of superoxide in aged yeast, primary screen, HTS; S. cerevisiae aged cells, superoxide DHE fluorescence; hits give low values; 330,000 compounds, 0.18% hits; AID 2690, 2010; superoxide response (% of plate mean), % at 10 µM;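 active = superoxide response under a set limit, about three screen SD below normal, cut at about 65% in these data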;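 also: yeast aged for seven days with compound at 30 °C before DHE staining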
Efflux pump inh: inhibitors of Candida efflux pumps in yeast, primary screen, S. cerevisiae, Nile Red, multiplex; S. cerevisiae Candida pump triplex; inhibition, % at 10 µM; 330,000 compounds, 0.44% hits; AID 485275, 2010;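 active = plate passing quality check with inhibition over a set limit, or well fluorescence over plate mean plus 4 SD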;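 also: Nile Red retained in pooled yeast measured as flow cytometry median fluorescence; higher means more Nile Red kept so more efflux inhibition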
GRK2 aptamer HTS: compounds blocking aptamer binding on GRK2 – biochemical, human GRK2, bead flow cytometry, HTS, primary screen | Beta-adrenergic receptor kinase 1 (Homo sapiens), P25098 | FAM-aptamer displacement from GRK2 | inhibition of aptamer binding, % at 10 µM | 330,000 compounds, 0.59% hits;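 active = inhibition of aptamer binding above 40%, roughly 3 SD of noise, on plates passing a quality check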;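 also: median bead fluorescence of bound FAM aptamer so fluorescent compounds give negative values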
ATG4B inh: ATG4B protease inhibitors, primary screen, biochemical, fluorescence, uHTS; ATG4B cleavage of LC3-PLA2, NBD-HPC fluorescence, 1 h; AID 504462, 2011; inhibition, % at 8.33 µM; 340,000 compounds, 0.51% hits; Cysteine protease ATG4B (Homo sapiens), Q9Y4P1; in the data active = inhibition above about 40%
Target sequence (Q9Y4P1 whole entry, looked up): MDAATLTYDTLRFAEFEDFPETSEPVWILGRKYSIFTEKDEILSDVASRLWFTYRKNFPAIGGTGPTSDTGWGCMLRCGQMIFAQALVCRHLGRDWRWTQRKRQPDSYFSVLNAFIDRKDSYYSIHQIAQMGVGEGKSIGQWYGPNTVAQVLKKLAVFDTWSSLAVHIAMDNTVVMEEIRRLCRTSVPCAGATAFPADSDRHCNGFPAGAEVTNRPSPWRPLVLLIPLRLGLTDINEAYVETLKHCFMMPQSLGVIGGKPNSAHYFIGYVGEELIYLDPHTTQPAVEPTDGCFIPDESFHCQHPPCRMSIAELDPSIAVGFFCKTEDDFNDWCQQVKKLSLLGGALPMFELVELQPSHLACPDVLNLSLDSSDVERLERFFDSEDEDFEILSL
GRK2 CP1: GRK2 aptamer-displacing inhibitors, retest, confirmation, biochemical, cherry pick 1, bead flow cytometry | shares compounds with GRK2 aptamer HTS | 2,000 compounds, 4% hits | aptamer displacement, % at 10 µM | bead-bound GRK2, FAM-aptamer displacement;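 active = aptamer displacement above 40%, near three times the noise of non-fluorescent compounds, on plates passing quality checks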;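 also: negative values mostly reflect intrinsic compound fluorescence rather than true enhancement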
FAM quench CP1: counter-screen for GRK2 aptamer inhibitors: fluorescent aptamer quenchers; shares compounds with GRK2 aptamer HTS; Carboxyfluorescein RNA aptamer on beads, flow cytometry quenching; hits give low values; fluorescence response (% of DMSO), % at 10 µM; 2,000 tested, under 10 active;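 active = compounds that quench the bead-bound fluorescent RNA probe, cutting fluorescence to under half of the solvent control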;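 also: counterscreen run without GRK2 so only probe quenching by compound is measured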
Each line names hits and unclear results; the compound was inactive in the other large screens (follow-up assays come after a bar, where shown).

CCOc1ccccc1C(=O)N[C@H](C(=O)Nc1nc2c(s1)CCCC2)C(C)C	GRK2 aptamer HTS 43 | GRK2 CP1 inactive | FAM quench CP1 inactive
O=C(O)c1cc(-c2ccc(/C=C3\NC(=O)N(c4ccc(Cl)cc4)C3=O)o2)ccc1Cl	GRK2 aptamer HTS 50 | GRK2 CP1 inactive | FAM quench CP1 inactive
NC(=O)C1CCN(CC(=O)Nc2ccccc2N2CCOCC2)CC1	none
CCc1ccc(CN(C)CC(=O)Nc2ccc(S(=O)(=O)N3CCOCC3)cc2)cc1	GRK2 aptamer HTS 99 | GRK2 CP1 inactive | FAM quench CP1 inactive
C=CCN1C(=O)NC(c2ccccc2)(C(F)(F)F)S/C1=C(\C#N)c1nnc(N2CCOCC2)n1-c1ccccc1 (configuration not stated)	none
Cc1cc(C)n(CC(=O)c2ccc(Br)cc2)c(=O)c1C#N	GRK2 aptamer HTS 71 | GRK2 CP1 inactive | FAM quench CP1 inactive
Cc1occc1C(=O)N/N=C/C(Br)=C/c1ccccc1	none | GRK2 CP1 inactive | FAM quench CP1 inactive
Cc1ccnc(NC(=O)CCS(=O)(=O)c2ccccc2)c1	none | GRK2 CP1 inactive | FAM quench CP1 inactive
N=c1oc2ccccc2cc1-c1nc(-c2ccc(Cl)cc2)cs1	none
CC(=O)OCC1(C)CN(c2ccccc2)NC1=O (configuration not stated)	none
COc1ccc(NC(=O)CCS(=O)(=O)c2cccc3nonc23)cc1	none
Cc1n[nH]c(C)c1Sc1ccccc1N=Cc1cc(Cl)cc([N+](=O)[O-])c1O	none
COc1ccc(NC(=O)CNC(=O)C2CCCCC2)cc1	none
Fc1ccccc1CSc1nnc(-c2ccccc2)o1	none
Cc1cc(C)c(C)c(S(=O)(=O)N2C(=S)NC(=O)C2CC(C)C)c1C (configuration not stated)	GRK2 aptamer HTS 96 | GRK2 CP1 inactive | FAM quench CP1 inactive
Cc1ccc(F)cc1NC(=O)c1ccc(NS(=O)(=O)c2ccc(Br)s2)cc1	none
CCc1ccc(NC(=O)COC(=O)/C=C/c2ccco2)cc1	GRK2 aptamer HTS 70 | GRK2 CP1 inactive | FAM quench CP1 inactive
Cc1ccc(S(=O)(=O)N2CCN(C(=O)COC(=O)CCCOc3ccccc3)CC2)c(C)c1	none
Cc1ccc(-c2csc(N(CCCN3CCOCC3)C(=O)c3ccco3)n2)cc1	none | GRK2 CP1 inactive | FAM quench CP1 inactive
O=C(NC(Cc1ccccc1)C(=O)O)/C(=C\c1ccc(Cl)cc1)NC(=O)c1ccccc1 (configuration not stated)	none
Cc1ccc(C)c(NC(=S)NC(=O)c2cncc(Br)c2)c1	GRK2 aptamer HTS 79 | GRK2 CP1 inactive | FAM quench CP1 inactive
CC(=O)N1c2ccc(S(=O)(=O)NCCC(=O)NCCc3cccc(C)c3)cc2CC1C (configuration not stated)	GRK2 aptamer HTS 77 | GRK2 CP1 inactive | FAM quench CP1 inactive
CC(C)(C)c1cc(=O)[nH]c(SCc2ccccc2)n1	none
O=C(N/N=C/c1ccc([N+](=O)[O-])o1)C1CC1	GRK2 aptamer HTS 83 | GRK2 CP1 inactive | FAM quench CP1 inactive
CCN(CC)C(=O)Cc1cc(C(=O)O)c2ccccc2n1	none | GRK2 CP1 inactive | FAM quench CP1 inactive
CCOc1cc(N2CCOCC2)c(OCC)cc1NC(=O)c1cc(S(=O)(=O)N2CCOCC2)ccc1F	none | GRK2 CP1 inactive | FAM quench CP1 inactive
Cc1cc(C)cc(NC(=S)N2CCN(c3ncc(C(F)(F)F)cc3Cl)CC2)c1	none
COC(=O)CCC(=O)Nc1ccc(S(=O)(=O)Nc2cc(OC)nc(OC)n2)cc1	none | GRK2 CP1 inactive | FAM quench CP1 inactive
COc1ccc(NC(=O)N(Cc2ccc3c(c2)OCO3)C2CC(=O)N(c3ccc(OC)cc3)C2=O)cc1 (configuration not stated)	GRK2 aptamer HTS 99 | GRK2 CP1 inactive | FAM quench CP1 inactive
O=C1CC(=C(c2ccccc2)c2ccccc2)C(=O)N1CCCN1CCN(c2cccc(Cl)c2)CC1	none
COc1ccc(-n2nc(C(=O)NCC(=O)Nc3cccc(Cl)c3)c3ccccc3c2=O)cc1	none
Cc1ccc(Cn2nc(C)c(NC(=O)CSc3nc4c(c(C(F)(F)F)n3)CCc3ccccc3-4)c2C)cc1	none
O=c1c2c([N+](=O)[O-])cc([N+](=O)[O-])cc2nc2ccccn12	GRK2 aptamer HTS 69 | GRK2 CP1 inactive | FAM quench CP1 inactive
CCCc1c(C(=O)N/N=C(\C)CCc2ccccc2)nnn1-c1nonc1N	GRK2 aptamer HTS 70 | GRK2 CP1 inactive | FAM quench CP1 inactive
CN(C(=O)c1ccccc1C(=O)OCC(=O)c1ccc(F)cc1)c1ccccc1	none
CCOc1cc(/C=C2\SC(=NC)N(C)C2=O)c(Br)cc1OC(C)=O	GRK2 aptamer HTS 74.0 | GRK2 CP1 inactive | FAM quench CP1 inactive
O=C1c2ccccc2C(=O)N1C/C=C/c1ccccc1	none
CN(CCC#N)CC(=O)Nc1ccc(S(N)(=O)=O)cc1	none
O=C(COC(=O)CNC(=O)c1cccc(Br)c1)Nc1nnc(-c2ccccc2)o1	none
Cc1occc1C(=O)N/N=C/c1ccc(-c2ccccc2)cc1	none
COc1ccc(S(=O)(=O)Nc2ccc3c(c2)n(C)c(=O)n3C)cc1OC	none
O=[N+]([O-])c1cccc2c(S(=O)(=O)N3CCCCC3)cccc12	none
Cc1cc(/C=N/NC(=O)c2cccc(N(C)C)c2)c(C)n1-c1cc(C(=O)O)cc(C(=O)O)c1	none (no result: CR mimetic SO, Efflux pump inh, GRK2 aptamer HTS)
Nc1ccc2nc(-c3ccc(-c4nc5ccc(N)cc5[nH]4)cc3)[nH]c2c1	GRK2 aptamer HTS 85 | GRK2 CP1 inactive | FAM quench CP1 inactive
Cc1ccccc1CCN(CC(=O)NCc1ccc(F)cc1)C(=O)c1csnn1	GRK2 aptamer HTS 70.0 | GRK2 CP1 inactive | FAM quench CP1 inactive
CC(=O)c1[nH]c(C)c(C(=O)N2CCCC(Nc3ccc(C(C)C)cc3)C2)c1C (configuration not stated)	none (no result: CR mimetic SO, Efflux pump inh, GRK2 aptamer HTS)
Cc1ccc(N(CC(=O)NCc2ccco2)C(=O)CCC(=O)Nc2nccs2)cc1C	none
COc1ccccc1C1CC(c2cccs2)=Nc2ccccc2S1 (configuration not stated)	none
Cc1ccc(C(=O)NCCNC(=O)c2cccnc2)cc1	none
Nc1cccn2c(-c3ccc(Cl)cc3)cnc12	none | GRK2 CP1 inactive | FAM quench CP1 inactive

High-throughput results deposited in PubChem BioAssay by several laboratories.
